# Measurements published in the supplement of paper PMC12669032.
# Unmarked numbers belong to inactive results.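 The calls were made as follows: active = AUC reduced over 20% with Padj below 0.05 in at least 2 of 3 replicates; inactive = otherwise.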
# How the values were obtained:
# Test in all cases: growth AUC relative to DMSO control (median of replicates) (fraction); higher = more growth (less inhibition), active = hit call of the paper
# Conditions in all cases: 20 µM; 24 h
# Akkermansia muciniphila = system: Akkermansia muciniphila
# Method in brief: (§1)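 Area under the growth curve was normalised to the plate median of solvent-only wells, or to row and column medians on the industrial chemical plate. Growth curves came from anaerobic gut bacterial monocultures in mGAM at 37 °C, seeded at OD600 0.05 with 20 µM compound (1% DMSO), and read at OD600 hourly for 24 h with the minimum OD set to 0. The value is the median of three biological replicates grown on separate days.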
# Bacteroides caccae = system: Bacteroides caccae
# Method in brief: as §1
# Bacteroides clarus = system: Bacteroides clarus
# Method in brief: as §1
# Bacteroides dorei = system: Bacteroides dorei
# Method in brief: as §1
# Bacteroides stercoris = system: Bacteroides stercoris
# Method in brief: as §1
# [1] = system: Bacteroides thetaiotaomicron
# Method in brief: as §1
# Bacteroides uniformis = system: Bacteroides uniformis
# Method in brief: as §1
# [2] = system: Bifidobacterium longum subsp. longum
# Method in brief: as §1
# Clostridium difficile = system: Clostridium difficile
# Method in brief: as §1
# Collinsella aerofaciens = system: Collinsella aerofaciens
# Method in brief: as §1
# Coprococcus comes = system: Coprococcus comes
# Method in brief: as §1
# Escherichia coli ED1a = system: Escherichia coli ED1a
# Method in brief: as §1
# Escherichia coli IAI1 = system: Escherichia coli IAI1
# Method in brief: as §1
# Eubacterium rectale = system: Eubacterium rectale
# Method in brief: as §1
# [3] = system: Fusobacterium nucleatum subsp. animalis
# Method in brief: as §1
# Lactobacillus gasseri = system: Lactobacillus gasseri
# Method in brief: as §1
# Lactobacillus paracasei = system: Lactobacillus paracasei
# Method in brief: as §1
# Odoribacter splanchnicus = system: Odoribacter splanchnicus
# Method in brief: as §1
# [4] = system: Parabacteroides distasonis
# Method in brief: as §1
# Parabacteroides merdae = system: Parabacteroides merdae
# Method in brief: as §1
SMILES,growth AUC (Akkermansia muciniphila),growth AUC (Bacteroides caccae),growth AUC (Bacteroides clarus),growth AUC (Bacteroides dorei),growth AUC (Bacteroides stercoris),growth AUC [1],growth AUC (Bacteroides uniformis),growth AUC [2],growth AUC (Clostridium difficile),growth AUC (Collinsella aerofaciens),growth AUC (Coprococcus comes),growth AUC (Escherichia coli ED1a),growth AUC (Escherichia coli IAI1),growth AUC (Eubacterium rectale),growth AUC [3],growth AUC (Lactobacillus gasseri),growth AUC (Lactobacillus paracasei),growth AUC (Odoribacter splanchnicus),growth AUC [4],growth AUC (Parabacteroides merdae)
O=C(NC(=O)c1c(F)cccc1F)Nc1ccc(Cl)cc1,1.14,1.01,0.996,0.998,0.974,0.997,1.01,0.954,1.01,0.955,0.97,0.993,1,1.01,0.987,0.93,0.965,0.985,1.07,0.99
COP(=S)(OC)SCN1C(=O)c2ccccc2C1=O,0.901,0.971,0.966,1,0.97,0.978,0.975,0.951,0.94,0.965,1,1,0.991,0.967,0.947,1.11,0.986,0.968,0.982,0.988
COS(=O)(=O)[O-].Cn1c(-c2ccccc2)cc(-c2ccccc2)[n+]1C,0.936,0.994,0.966,0.976,0.979,0.938,1.01,0.925,1.04,0.989,1,0.98,0.974,1,0.985,0.964,0.981,1.01,0.985,0.974
CCNc1nc(NC(C)C)nc(OC)n1,1.15,0.971,1.02,0.941,1.03,1,0.969,1.01,0.981,0.962,1.02,1,0.999,1.05,1.05,0.911,0.969,1.01,0.922,0.982
ClC1=C(Cl)C2(Cl)C3COCC3C1(Cl)C2(Cl)Cl (stereo not given),0.531 (active),0.91,1.11,0.925,1.05,0.871,0.916,0.918,0.966,1.02,0.912,1,1.03,0.992,1.12,1.01,0.94,0.99,0.987,1.02
Cc1ccn2nc(S(=O)(=O)Nc3c(F)cccc3F)nc2n1,1.04,0.968,0.986,0.957,0.955,0.985,1.06,1.03,1.03,0.945,0.981,0.969,0.965,1.1,1.1,0.999,1.02,1.09,1.02,1
CNC(=O)Oc1cccc2ccccc12,1.08,0.993,1.01,0.991,1.02,0.998,1.03,1.03,1.01,0.987,1.03,1.01,0.982,1.05,1.03,0.907,1.1,1.05,0.944,1
CCOP(=S)(OCC)Oc1ccc(=O)n(-c2ccccc2)n1,0.918,0.997,0.943,0.977,0.959,0.948,0.949,1.04,0.936,0.99,0.973,0.965,0.97,0.956,0.955,0.928,1.01,0.986,0.922,0.974
C=CC1(C)OC(=O)N(c2cc(Cl)cc(Cl)c2)C1=O (stereo not given),1.02,0.985,0.958,1,0.994,0.989,0.99,0.917,1.02,0.999,0.982,0.979,0.967,0.956,0.991,1.1,0.878,0.982,0.98,0.982
Cc1cnc(C2=NC(C)(C(C)C)C(=O)N2)c(C(=O)O)c1 (stereo not given),1.05,0.987,0.993,1.02,0.976,1.01,1.01,1.03,1.01,1.02,1,0.999,1.01,0.985,0.976,1.04,0.939,0.953,1.07,1.02
O=S1OCC2C(CO1)C1(Cl)C(Cl)=C(Cl)C2(Cl)C1(Cl)Cl (stereo not given),1.08,1,0.962,0.999,0.779,0.976,0.874,1.04,0.992,0.971,1.03,1.02,1.04,1.08,1.13,0.763,1.05,1.03,1.1,0.951
C1CCC(NC2CCCCC2)CC1.O=NO,0.874,0.983,0.991,0.991,0.831,0.984,0.943,0.967,1.01,1.08,0.832,0.991,0.95,0.601 (active),1,1.06,0.985,0.93,0.936,0.753 (active)
O=NN(CCO)CCO,1.01,1.01,1.02,0.979,1.18,1.01,1.02,0.837,1.01,0.994,1.01,0.994,1,0.977,1.01,0.976,1.01,1.13,0.861,1.04
CN(C)S(=O)(=O)N(SC(F)(Cl)Cl)c1ccccc1,1.13,1.01,1.03,0.998,1.2,1.01,1.03,0.989,1.01,0.98,1.04,1.03,1.01,1.09,1.06,1.03,1.07,1.04,1.02,0.99
CCS(=O)(=O)Cc1ccccc1OC(=O)NC,1.05,0.949,1,0.994,1.1,0.971,0.995,1.01,0.977,1.05,0.996,1,1,1.07,1.03,0.958,1.02,1,0.98,0.983
C[C@@H]1C[C@@H]([C@H](O)CC2CC(=O)NC(=O)C2)C(=O)[C@@H](C)C1,1.15,1.02,1.02,0.98,1.05,1.04,0.999,1.02,1.05,0.989,1.03,1.01,1.02,0.992,1.12,0.936,1.06,1.02,0.985,1.03

SMILES,growth AUC (Akkermansia muciniphila),growth AUC (Bacteroides caccae),growth AUC (Bacteroides clarus),growth AUC (Bacteroides dorei),growth AUC (Bacteroides stercoris),growth AUC [1],growth AUC (Bacteroides uniformis),growth AUC [2],growth AUC (Clostridium difficile),growth AUC (Collinsella aerofaciens),growth AUC (Coprococcus comes),growth AUC (Escherichia coli ED1a),growth AUC (Escherichia coli IAI1),growth AUC (Eubacterium rectale),growth AUC [3],growth AUC (Lactobacillus gasseri),growth AUC (Lactobacillus paracasei),growth AUC (Odoribacter splanchnicus),growth AUC [4],growth AUC (Parabacteroides merdae)
CC1(C)C(C=C(Cl)Cl)C1C(=O)OC(C#N)c1ccc(F)c(Oc2ccccc2)c1 (mixture of isomers),1.08,1,1.01,0.995,0.95,1.01,0.98,0.975,0.979,0.947,0.981,0.956,0.991,1.06,0.95,0.782,0.98,0.95,0.96,0.937
CNC(=O)Oc1cccc2c1OC(C)(C)C2=O,1.05,1.03,1.03,1.02,1.04,1.02,1.05,1.02,1.01,1.01,1.05,1.03,1.02,1.04,1.15,0.878,1.04,1.02,0.955,0.99
CS/C(C)=N/OC(=O)N(C)SN(C)C(=O)O/N=C(\C)SC,0.98,1.02,0.943,1.05,1.09,1.03,1.02,1.04,1.01,0.932,0.98,1.02,1.01,1.17,1.04,1.05,0.941,1.04,1.03,1.03
COCCOC(=O)C(C#N)(C(=O)c1ccccc1C(F)(F)F)c1ccc(C(C)(C)C)cc1 (stereo not given),1.07,0.937,0.965,0.927,0.941,1.01,0.942,1.01,0.943,0.885,0.971,0.953,0.966,1.05,1.03,0.839,0.908,1,0.723,0.946
CS(=O)(=O)c1ccc(C(=O)C2C(=O)CCCC2=O)c(Cl)c1,0.92,1.01,1.01,1.01,1.04,1.01,1,0.967,1.11,1.05,0.974,1.01,1.03,0.916,1.05,1.09,1.03,1.04,1.04,1.01
O=C(NC(=O)c1c(F)cccc1F)Nc1cc(Cl)c(Oc2ncc(C(F)(F)F)cc2Cl)c(Cl)c1,1.02,0.996,0.997,0.988,1.07,1.03,0.977,1.14,1,1.11,1.02,1.02,0.991,1.01,1.02,1.16,1.02,1.02,1.02,1.02
CC(=O)O.NC(N)=NCCCCCCCCNCCCCCCCCN=C(N)N,0.836,0.279 (active),0.442 (active),0.638 (active),0.186 (active),0.0333 (active),0.115 (active),0.136 (active),0.984,0.618 (active),0.64 (active),1,0.928,0.0294 (active),0.871,0.874,0.961,0.0478 (active),0.132 (active),0.0209 (active)
Clc1ccc(C2(Cn3cncn3)OCCO2)c(Cl)c1,1.03,0.932,0.984,0.934,0.815,0.916,0.985,1.01,0.956,0.913,0.966,0.98,0.979,1.03,0.988,0.937,0.946,0.923,1.01,0.954
CN=C=S,0.945,1.01,0.977,0.988,1.07,1,1,1.05,1.01,1.02,1,1,1.01,0.972,0.977,0.962,1.04,1.06,1.08,1
ClC1=C(Cl)[C@]2(Cl)[C@@H]3[C@@H]4C[C@@H]([C@H]5O[C@@H]45)[C@@H]3[C@@]1(Cl)C2(Cl)Cl,0.945,0.98,1.01,1,0.947,0.967,0.979,1.02,0.973,0.989,0.95,0.977,0.996,0.999,0.881,0.999,0.959,0.899,1.05,0.932
CC(C)c1ccc(NC(=O)N(C)C)cc1,1.04,0.978,0.987,1.02,0.937,1.02,1.02,1.18,0.995,0.947,0.979,0.972,0.97,1.05,1.07,0.934,0.98,1.12,0.998,0.935
COP(=S)(OC)Oc1ccc(S(=O)(=O)N(C)C)cc1,0.82,0.947,0.999,0.962,0.84,0.983,0.981,0.984,0.976,0.977,0.984,1,0.985,0.998,0.894,0.925,0.935,0.977,1.01,0.969
CCOP(=S)(Oc1cnc(C(C)(C)C)nc1)OC(C)C (stereo not given),0.912,0.973,0.94,1.02,0.977,1.01,0.974,0.97,1,1.03,0.998,1.01,0.985,0.811,1.02,1.11,0.988,1.07,1.03,0.995
CNC(=O)Oc1cc(C)c(S(C)=O)c(C)c1 (stereo not given),0.977,0.949,0.999,1,1.13,0.978,1.02,1.04,0.968,1.05,0.997,1.01,0.97,0.884,1.09,0.963,0.952,0.996,1,1.05
CCCN(CC)CC1COC2(CCC(C(C)(C)C)CC2)O1 (stereo not given),0.871,0.99,0.952,1.07,0.87,1.02,1.04,0.79,0.985,0.981,0.993,1,0.959,0.987,0.899,1.04,0.947,0.978,0.966,0.965
Clc1ccccc1-c1nnc(-c2ccccc2Cl)nn1,0.748,0.892,0.969,0.974,1.25,0.999,0.974,0.825,0.997,0.942,0.911,0.99,0.978,0.997,0.943,0.964,0.79,0.887,0.991,1.03
